Records with an inconclusive call do not appear. Values without a mark were called inactive. Active and inactive are the calls of the source. Calls follow the shape of the dose curve; as a rule, active = well fitted cell-killing curve with a large enough effect; inconclusive = small, poorly fitted or top-dose-only effect, or effect the other way; inactive = no such curve, though single readings can be large or run the other way. Starred links: 1 amine or outer side, 2 acyl side, 3 side chain; linkers in the order of their positions; H or OH if unused. Positions of bridges follow the written chain, without caps; N, C: chain ends. Non-standard residues stand in square brackets, D forms with d. Residues, ends and D or L forms follow the SMILES beside them. Chains are numbered I, II in the order given. Actinocin(9to1) = Cc1c2oc3c(C)ccc(C(=O)[*:1])c3nc-2c(C(=O)[*:2])c(N)c1=O; NMeV = CN[CH](C(=O)O)C(C)C; Sar = CNCC(=O)O
Experiment: Quantitative High-Throughput drug screen in 47 multiple myeloma cell lines against the NCATS MIPE library collection: ARP1_JJKsccF8 cell viability assay (AID 1918928; also: nearly all actives have a fitted effect of over 40% in size)
Conditions: ARP1 myeloma cells viability, CellTiter-Glo ATP, 48 h; series mostly up to 45.8 µM
Source text: PI: Beverly A. Mock Ph.D.
Laboratory of Cancer Biology and Genetics,
Center for Cancer Research, National Cancer Institute,
National Institute of Health, Bethesda, Maryland
Drug resistance and disease progression are common in multiple myeloma (MM) patients, underscoring the need for new therapeutic combinations. […] We hypothesized that effective combinations would reduce MYC expression and enhance p16 activity. […] These preclinical data identify potentially useful drug combinations for evaluation in drug-resistant MM and reveal potential mechanisms of combined drug sensitivity.
Described herein is the primary MIPE qHTS used to cherrypick compounds. Validated compounds were then further tested for potential synergistic activiy.
[1] Peat TJ, Gaikwad SM, Dubois W, Gyabaah-Kessie N, Zhang S, Gorjifard S, Phyo Z, Andres M, Hughitt VK, Simpson RM, Miller MA, Girvin AT, Taylor A, Williams D, D'Antonio N, Zhang Y, Rajagopalan A, Flietner E, Wilson K, Zhang X, Shinn P, Klumpp-Thomas C, McKnight C, Itkin Z, Chen L, Kazandijian D, Zhang J, Michalowski AM, Simmons JK, Keats J, Thomas CJ, Mock BA. Drug combinations identified by high-throughput screening promote cell cycle transition and upregulate Smad pathways in myeloma. Cancer Lett. 2023 Aug 1;568:216284. doi: 10.1016/j.canlet.2023.216284. Epub 2023 Jun 24. PMID: 37356470; PMCID: PMC10408729.
SEQUENCE No. (e.g., 1, 2, 3, etc.); […] (e.g., Cells, Incubation, Reagent, etc.); VALUE and DESCRIPTION.
1; Cells; 5 uL; white, solid bottom 1536-well Greiner assay plate.
2; Compounds; 23 nL; Kalypsis pin tool (Wako USA) equipped with a 1536-well pin head to transfer to the assay plates.
3; Incubation; 48 hours; 37C incubation.
4; Reagent;5uL; CellTiter Glo (Promega).
5; Detector; 425V; Luminescence; Viewlux PerkinElmer.
NOTES (numbers refer to Sequence numbers above)
1. The cell-based screening methods employed in this study were like those previously published. Briefly, the corresponding myeloma cell lines were screened in 1,536-well plates with 500 cells, 5-uL per well for inhibition of cell viability (assessed by measuring ATP levels with CellTiterGlo).
2. NCATS MIPE 4.0 library of approved and investigational drugs were added using the Kalypsis pin tool. Wells treated with DMSO only for 100% viability and media only cells for 0% viability were used as controls.
3. The assay plates were covered and incubated for 48 hours in a 37C, 5% CO2 incubator with controlled humidity.
4. After 48 hours, CellTilter-GloTM luminescent substrate mix (Promega) reagent was added to the assay plate and plates we incubated for 5 min at room temperature.
5. Signal was measured as median relative luminescence units on a ViewLux (PerkinElmer) multiplate reader.
[1] Heske CM, Davis MI, Baumgart JT, Wilson K, Gormally MV, Chen L, Zhang X, Ceribelli M, Duveau DY, Guha R, Ferrer M, Arnaldez FI, Ji J, Tran HL, Zhang Y, Mendoza A, Helman LJ, Thomas CJ. Matrix Screen Identifies Synergistic Combination of PARP Inhibitors and Nicotinamide Phosphoribosyltransferase (NAMPT) Inhibitors in Ewing Sarcoma. Clin Cancer Res. 2017 Dec 1;23(23):7301-7311. doi: 10.1158/1078-0432.CCR-17-1121. Epub 2017 Sep 12. PMID: 28899971; PMCID: PMC6636827.
Potency is read from the fitted curve at half-maximal effect.

Compound	Potency	viability
C[C@H]1O[C@H](O[C@H]2[C@H](O)[C@@H](O)[C@@H](O[C@H]3[C@H](O)[C@@H](O)C(O)O[C@H]3CO)O[C@H]2CO)[C@H](O)[C@@H](O)[C@H]1N[C@H]1C=C(CO)[C@@H](O)[C@H](O)[C@@H]1O (stereo not given in full)	inactive	
C[N+](C)([O-])CCNc1ccc(NCC[N+](C)(C)[O-])c2c1C(=O)c1c(O)ccc(O)c1C2=O	inactive	
Cn1cnc2c(F)c(Nc3ccc(Br)cc3F)c(C(=O)NOCCO)cc21	inactive	
COc1cc(C)c(Sc2cnc(NC(=O)c3ccc(CNC(C)C(C)(C)C)cc3)s2)cc1C(=O)N1CCN(C(C)=O)CC1 (stereo not given)	16600 nM (active)	
CS[C@H]1SC[C@@H]2C(=O)N(C)[C@H](C(C)C)C(=O)OC[C@H](NC(=O)c3cnc4ccccc4n3)C(=O)N[C@H](C)C(=O)N(C)[C@@H]1C(=O)N(C)[C@H](C(C)C)C(=O)OC[C@H](NC(=O)c1cnc3ccccc3n1)C(=O)N[C@H](C)C(=O)N2C	3.3 nM (active)	
Cc1c2oc3c(C)ccc(C(=O)NC4C(=O)NC(C(C)C)C(=O)N5CCCC5C(=O)N(C)CC(=O)N(C)C(C(C)C)C(=O)OC4C)c3nc-2c(C(=O)NC2C(=O)NC(C(C)C)C(=O)N3CCCC3C(=O)N(C)CC(=O)N(C)C(C(C)C)C(=O)OC2C)c(N)c1=O (stereo not given) (I: TVP[Sar][NMeV] / II: TVP[Sar][NMeV]; ester I:1-I:C, II:1-II:C; linker I:N-II:N via Actinocin(9to1); configuration not given here)	inactive	
CCc1nc(-c2cccc(C)c2)c(-c2ccnc(NC(=O)c3ccccc3)c2)s1	11800 nM (active)	
Cc1cnc(NC(=O)Nc2cc(Br)c(C)cc2OC[C@@H]2CNCCO2)cn1	13200 nM (active)	
O=C(Nc1cccc(Nc2ncc(Br)c(NCCc3cnc[nH]3)n2)c1)N1CCCC1	18700 nM (active)	
CC(C)C[C@H](NC(=O)[C@@H](NC(=O)c1cccc(-c2ccccc2)n1)[C@@H](C)O)B(O)O	16.6 nM (active)	
C#C[C@]1(O)CC[C@@H]2[C@@H]3CCc4cc(O)ccc4[C@H]3CC[C@@]21C	23500 nM (active)	
Oc1cc(-c2nc(-c3ccccc3)[nH]c2-c2ccncc2)ccc1Cl	14800 nM (active)	
Cc1nc(NC(=O)N2CCC[C@@H]2C(N)=O)sc1-c1ccnc(C(C)(C)C(F)(F)F)c1	418 nM (active)	
C=C1C(=O)O[C@H]2[C@@H]1CCC(C)=CCC[C@@]1(C)O[C@@H]21	4690 nM (active)	
COc1ccc(C(C)=O)c(O)c1	inactive	
Cn1cc(-c2ccc3ncc(Cc4ccc5ncccc5c4)n3n2)cn1	inactive	
CC(=O)O[C@H]1C[C@@H]2CC[C@H]3[C@H]4C[C@H]([N+]5(C)CCCCC5)[C@@H](OC(C)=O)[C@@]4(C)CC[C@@H]3[C@@]2(C)C[C@H]1[N+]1(C)CCCCC1	inactive	
CN(C)CC[C@H](c1ccc(Cl)cc1)c1ccccn1	inactive	
COc1cccc2c1C(=O)c1c(O)c3c(c(O)c1C2=O)C[C@@](O)(C(=O)CO)C[C@@H]3O[C@H]1C[C@H](N)[C@H](OC2CCCCO2)[C@H](C)O1 (stereo not given in full)	3320 nM (active)	
O=C(C=CC#Cc1cccc(NS(=O)(=O)c2ccccc2)c1)NO	372 nM (active)	

Compound	Potency	viability
COc1cc(N2CCC(C(N)=O)CC2)ccc1Nc1nc(N)c(Cl)c(Nc2ccccc2S(=O)(=O)C(C)C)n1	1320 nM (active)	
COc1cccc2c1C(=O)c1c(O)c3c(c(O)c1C2=O)C[C@@](O)(C(=O)CO)C[C@H]3O[C@H]1C[C@H](N)[C@H](O)[C@H](C)O1	332 nM (active)	
CCc1cnn2c(NCc3ccc[n+]([O-])c3)cc(N3CCCC[C@@H]3CCO)nc12	26.4 nM (active)	
CC(C)(C)[C@H](NC(=O)c1ccc(N)c(Cl)c1)C(=O)N1CCC[C@@H]1C(=O)N[C@H](C#N)CC(=O)O		111% [at 3.51 µM]
COc1ccc(C[C@@H](C)[C@@H](C)Cc2ccc(OC)c(OC)c2)cc1OC	132 nM (active)	
CCc1c(O)cc(O)c(C(=O)c2ccc(OCCN3CCOCC3)c(OC)c2)c1CC(=O)N(CCOC)CCOC	1480 nM (active)	
C=CC(=O)N1CCc2ccc(-n3c(=O)ccc4cnc5ccc(-c6cnn(C)c6)cc5c43)cc21	1050 nM (active)	
NC(=O)Nc1cc(-c2ccc(CN3CCOCC3)cc2)sc1C(N)=O	18700 nM (active)	
CN1CCCN(C(=O)c2cccc(-c3ccc(C=C4C(=O)Nc5ccc(Cl)cc54)o3)c2)CC1	16600 nM (active)	
CC(=O)OC[C@@H]1O[C@@H](n2ccc(=O)[nH]c2=O)[C@H](OC(C)=O)[C@H]1OC(C)=O	inactive	
CCC(C(=O)O)C1CCC(C)C(C(C)C(O)C(C)C(=O)C(CC)C2OC3(C=CC(O)[C@@]4(CC[C@](C)(C5CC[C@@](O)(CC)C(C)O5)O4)O3)C(C)CC2C)O1 (stereo not given in full)	1870 nM (active)	
N#CC(=C(O)c1ccc(Cl)cc1Cl)c1nc2cc(Cl)ccc2c(=O)[nH]1	inactive	
CCn1c(=O)c2c(nc(C=Cc3ccc(OC)c(OC)c3)n2C)n(CC)c1=O	inactive	
CCOC(=O)N1CCN([N+]([O-])=NOc2ccc([N+](=O)[O-])cc2[N+](=O)[O-])CC1	2960 nM (active)	
Oc1ccc([C@@H]2Oc3ccc(O)cc3[C@@H]3CCC[C@@H]32)cc1	23500 nM (active)	
N#CNC(=NCCCCCCOc1ccc(Cl)cc1)Nc1ccncc1	6.6 nM (active)	
COc1cc(OC)c(NC(=O)Nc2cc(C)on2)cc1Cl	inactive	
COc1ccc(Nc2nccc(NCCO)n2)cc1	inactive	
CN(N=O)C(=O)N[C@H]1C(O)OC(CO)[C@@H](O)[C@H]1O (stereo not given in full)	inactive	
CC(=O)N[C@H]1[C@@H]([C@H](O)[C@H](O)CO)OC(C(=O)O)=C[C@@H]1N=C(N)N	inactive	

Reference: PubChem BioAssay (NCATS)
